These results are taken from PubChem BioAssay AID2314 (National Center for Advancing Translational Sciences (NCATS), 2010).

Structures are written as SMILES. The campaign covered roughly 300,000 compounds. About 37,000 (12%) were called active. What follows is part of a selection rich in actives, with near analogues and random picks from the rest. Unmarked numbers belong to inactive results. Rule as the data show it: active = max response mostly above about 13% (no sharp cut-off); inactive = mostly below about 14%.

The experiment is described as follows: Cycloheximide Counterscreen for Small Molecule Inhibitors of Shiga Toxin. Also: read at 38.3 µM for the half of the compounds with a filed dose; 0% is about no effect. Conditions: cell reporter, cycloheximide protein synthesis inhibition counterscreen; stronger effect = higher value. (In general: The purpose of a counterscreen is to sort out artefacts and off-target activity.)
For `O=C(NCc1cccc(Cl)c1)C1CCC(=O)N(C2CC2)C1` (stereo not given), the max response was 0.588%.
Take `COc1cc(OC)cc(C(=O)Nc2ccc(S(=O)(=O)Nc3cc(C)on3)cc2)c1`: the max response is -4.87%.
Take `CCc1c(C)sc(NC(=O)/C=C/c2ccc3c(c2)OCO3)c1C(=O)OC`: the max response was 16.3%.
With `Cc1ccc2ccc3c(c2n1)NS(=O)(=O)c1ccccc1-3`, the max response was 9.31%.
To `O=C(Nc1cccc(Cl)c1Cl)c1ccccc1NC(=O)C1CC=CCC1C(=O)O` (stereo not given) belongs 26.8% (active); to `Cc1ccc(C(=O)N2CCC(n3nccc3NC(=O)Nc3cccc(F)c3)CC2)cn1`, -3.88%; to `O=C(Nc1c(-c2ccccc2)nc2c(Br)cc(Br)cn12)c1ccco1`, 14.7%.
To `N#Cc1c(NC(=O)c2ccc(N3CCOCC3)c([N+](=O)[O-])c2)sc2c1CCCC2` belongs 1.18%; to `Cc1ccc(NC(=O)C2CC2c2ccccc2)cc1` (stereo not given), 28.4% (active); to `Cc1ccc(CC2CC(=O)N(c3cc(C)ccc3C)C2=O)cc1` (stereo not given), -1.67%.
Consider `CC1=C(C)CC(C(=O)NNC(=O)c2csc3c2CCC(C(C)(C)C)C3)C(C(=O)O)C1` (stereo not given), for which the max response was -0.879%.
Take `CCCNC(=O)OC[C@H]1O[C@H](CCO/N=C/[C@@H](NS(=O)(=O)c2ccc(C)cc2)[C@H](C)/C=C/CC(=O)OC)C=C[C@@H]1Oc1ccc(OC)cc1`: the max response is -2.36%.
In the case of `c1ccc2[nH]c(-c3nc4ccccc4[nH]3)nc2c1`, the max response was 33.9% (active).
As for `O=C(COC(=O)Cn1cnc2ccccc2c1=O)NCC12CC3CC(CC(C3)C1)C2`, the max response is -1.91%.
As to `O=C(/C=C/c1cccc([N+](=O)[O-])c1)N1CCN(Cc2ccccc2)CC1`, the max response is 21.5%.
To `O=C(NC(=S)Nc1ccc2oc(=O)ccc2c1)c1ccc(-c2cccc(Cl)c2Cl)o1` belongs 6.87%; to `Cn1c(CC(=O)Nc2ccc(F)cc2)nnc1SCC(=O)NC1CCCCC1`, -1.89%; to `CCOc1c(Cl)cc(/C=N/O)cc1OC`, 5.27%.
With `Cc1ccc(S(=O)(=O)c2nc(NCCCn3ccnc3)sc2Cl)cc1`, the max response is -2.37%.
Take `CCC1(CC)Cc2ccccc2-c2nc(CCl)[nH]c(=O)c21`: the max response is -3.16%.
Take `O=S(=O)(c1ccc(Br)cc1)n1ccc2ccccc21`: the max response is -2.94%.
As for `CCc1nnc(NC(=O)C2CC(=O)N(c3ccc4c(c3)OCCO4)C2)s1` (stereo not given), the max response is 6.49%.
Take `O=C(Nc1ccccc1C(=O)N1CCOCC1)c1ccc(CSc2ccccc2)cc1`: the max response is -0.894%.
To `CCc1ccc(OCC2c3cc(OC)c(OC)cc3CCN2C(C)=O)cc1` (stereo not given) belongs -2.66%.
As for `Cc1nn(CCOc2ccccc2)c(=O)n1-c1ccccc1F`, the max response is 49.6% (active).
Take `Cc1ccc(NC(=O)CCC(=O)c2ccc(Br)cc2)cc1`: the max response is -1.06%.
Turning to `CC(=O)c1c(C)n(-c2ccc(C)cc2)c2ccc(O)cc12`, the max response is -2.22%.
Consider `O=C(Nc1cccnc1)c1cccc(S(=O)(=O)N2CCCC2)c1`, for which the max response is 3.36%.
Take `CC(C(=O)N=Nc1c(O)n(C)c2ccc(Br)cc12)n1cnc2ccccc2c1=O` (stereo not given): the max response was 1.79%.
Regarding `COc1ccc2c(c1)c(C(=O)N/N=C/c1cccs1)c(C)n2C`, the max response was -3.51%.
`CCN(Cc1ccccc1)C(=O)CCS(=O)(=O)c1ccc2c(c1)oc(=O)n2C`: the max response was 0.913%.
For `COc1ccc(-c2c(-c3ccc(OC)cc3O)nc(C)nc2C(F)(F)F)cc1`, the max response was -2.37%.
As to `Cc1ccc(CN(Cc2cccnc2)C(=S)Nc2cc(Cl)ccc2C)cc1`, the max response was -1.05%.
Regarding `COc1ccccc1-c1cc(C(=O)N2CCCCC2)no1`, the max response is 59.2% (active).
Regarding `CCOC(=O)CSc1nnc(-c2ccco2)n1C`, the max response is -2.04%.
To `c1ccc(-c2cnc(CN3CCN(c4ccccc4)CC3)o2)cc1` belongs 7.72%; to `Cc1cc2oc(=O)cc(CN3CCN(S(=O)(=O)c4cccs4)CC3)c2cc1C(C)C`, -2.14%.
As to `CCCOc1ccc(-c2nc(N)n[nH]2)cc1`, the max response was 27.8% (active).
In the case of `COc1ccc(OC)c(CCNC(=O)CCn2ccc3cc(S(=O)(=O)N4CCCC4)ccc32)c1` it was -1.39%.
As for `COc1cccc2c(C)c(C(=O)O)[nH]c12`, the max response was 33.1% (active).
`Cc1cccc(N(C(=O)Cc2cccs2)C(C(=O)NCc2ccco2)c2ccncc2)c1` (stereo not given): the max response is 7.8%.
Turning to `CC(=O)Cn1ncc(N2CCOCC2)c(Br)c1=O`, the max response is 8.19%.
`COCCNC(=O)CSc1nc2sccc2c(=O)n1-c1ccccc1`: the max response is -7.71%.
Take `COc1ccc(OCc2cccc(C(=O)N3CCCC3)c2)cc1`: the max response is 59.3% (active).
For the compound `Cc1cccc(N2Cc3ccccc3C2=NC(=O)c2ccc(Cl)nc2)c1`, the max response was 35.1% (active).
Regarding `CCCn1nnnc1NCc1ccc(OC)cc1`, the max response was -1.31%.
As to `Cc1cccc(N2C(=O)NC(=O)/C(=C\c3cnn(-c4ccccc4)c3)C2=O)c1`, the max response is 25.1% (active).
`CCCCCN(C(=O)CCC(=O)OCC(=O)NCc1ccc(OC)cc1)c1c(N)n(CCCC)c(=O)[nH]c1=O`: the max response is -0.685%.
Regarding `COc1ccc(NC(=S)SC)cc1OC`, the max response is -3.14%.
For the compound `Cc1ccc(S(=O)(=O)N2CCC(=O)N([C@H](COCc3ccccc3)Cc3ccccc3)CC2)cc1`, the max response was 7.08%.
In the case of `COc1cc(OC)c(NS(=O)(=O)c2cn(C)cn2)cc1Cl`, the max response was -0.545%.
For `O=C(NC(Cc1ccc(O)cc1)C(=O)O)/C(=C/c1ccccc1)NC(=O)c1ccccc1` (stereo not given), the max response was 18.4%.
To `O=C(O)CC(Cc1ccccc1)C(=O)Nc1ccc([N+](=O)[O-])cc1` (stereo not given) belongs 11.6%.
On to `COC(=O)c1c(NC(C)=O)sc(C(=O)Nc2ccccc2OC)c1C`, for which the max response is -2%.
To `O=C(c1cn(-c2ccccc2)nc1-c1cc2ccccc2oc1=O)N1CCOCC1` belongs 6.82%.
Consider `O=C(C1CC(=O)N(c2ccc(F)cc2)C1)N1CCN(c2ccccc2)CC1` (stereo not given), for which the max response is -1.52%.
On to `CCCNC(=O)NCc1ccc(N2CCCC2=O)cc1`, for which the max response was -2.06%.
As for `CC1CCN(C(=O)CCNC(=O)c2ccccc2)CC1`, the max response was 31.5% (active).
`O=S(=O)(c1cnccc1N1CCN(/N=C/c2ccc(Br)cc2)CC1)N1CCCCC1`: the max response is -0.626%.
Consider `CC1CN(S(=O)(=O)c2ccccc2)C(C)CN1S(=O)(=O)c1ccccc1` (stereo not given), for which the max response was -3.63%.
Consider `CCCCNC(=O)CSc1nnc(-c2ccco2)n1C`, for which the max response was 1.17%.
To `COc1ccc(NC(=S)N2N=CCC2c2ccccc2)cc1` (stereo not given) belongs 36.2% (active).
Turning to `O=C1/C(=C/c2ccc(F)cc2)SC(=S)N1CCCC(=O)N1CCCCC1CCO` (stereo not given), the max response is 0.37%.
Take `O=C(Nc1cccc(O)c1)c1ccc(C(=O)c2ccccc2)o1`: the max response is 40.5% (active).
With `O=C(Cc1cccc2ccccc12)NCCC1=CCCCC1`, the max response was -2.35%.
